Results from PubChem BioAssay (EPA / NIEHS).
Several values for one entry are separate records, joined by “and”; a condition that tells them apart may be missing. Equal values may be shown once. Inconclusive results are not listed. More than one record can exist for a structure, and the calls need not agree. Activity calls are given as the source filed them. Rule for the calls: active = hit-call score of the fitted dose curve at least 0.9, where 1 is the maximum; inconclusive = response in the unintended direction; inactive = score below 0.9.

Target: human Thyroid Receptor alpha (THRa1), THRA (gene 7067) (UniProt P10827)
Assay: ATG_THRa1_TRANS: Attagene TRANS-FACTORIAL HepG2 Assay for human Thyroid Receptor alpha (THRa1) (AID 2283014)
Experimental: ATG_TRANS is a cell-based, multiplexed-readout assay that uses HepG2, a human liver cell line, with measurements taken at 24 hours after chemical dosing in a 24-well plate.ATG_THRa1_TRANS is one of 30 assay component(s) measured or calculated from the ATG_TRANS assay. It is designed to make measurements of mRNA induction, a form of inducible reporter, as detected with fluorescence intensity signals by Reverse transcription polymerase chain reaction (RT-PCR) and Capillary electrophoresis technology.Data from the assay component ATG_THRa1_TRANS was analyzed into 1 assay endpoint. This assay endpoint, ATG_THRa1_TRANS, was analyzed in the positive analysis fitting direction relative to DMSO as the negative control and baseline of activity. Using a type of inducible reporter, measures of mRNA for gain-of-signal activity can be used to understand the reporter gene at the transcription factor-level as they relate to the gene THRA. Furthermore, this assay endpoint can be referred to as a primary readout, because this assay has produced multiple assay endpoints where this one serves a reporter gene function. To generalize the intended target to other relatable targets, this assay endpoint is annotated to the nuclear receptor intended target family, where the subfamily is non-steroidal.
Human liver HepG2 cells are transiently transfected with multiple reporter transcription units (MRTUs) in 6-well plates using FuGene 6 reagent (Roche; 3 ml FuGene/1 mg DNA). The MRTU constructs are regulated by a cis-regulating element (promoter). […] A major difference between the CIS and TRANS system is that in CIS activities of endogenous TFs are measured, whereas the TRANS assay evaluates changes in activities of exogenous, chimeric NR-Gal4 proteins. […] At the end of 24 hour incubation, total RNA was isolated using TriZol reagent (Invitrogen). The isolated RNA is then reverse-transcribed using oligo(dT) primer and Mo-MLV reverse transcriptase (Invitrogen) with DNAse I (Ambion) treatment for 30 min. The one-tenth of the produced cDNA was amplified by PCR using Taq DNA polymerase (Invitrogen) and two reporter sequence-specific primers. The PCR products were fluorescently labeled by primer extension with 6-arboxyfluorescein (6-FAM) 5'-labeled reporter sequence-specific primer (2 min at 95 C, 20 s at 68 C and 10 min at 72 C) and these products were digested with 5U of HpaI (New England Biolabs) for 2h at 37 C. The fragments were purified using Qiaquick PCR columns (Qiagen), analyzed on an ABI 3130xL genetic analyzer (Applied Biosystems) with peak positions identified by using a set of X-rhodamine (ROX)-labeled MapMarker1000 molecular weight standards (BioVentures). The raw capillary electrophoresis data was processed using Attagraph software (Attagene).

Chain of human Thyroid Receptor alpha (THRa1), THRA (gene 7067) (P10827 whole entry, looked up): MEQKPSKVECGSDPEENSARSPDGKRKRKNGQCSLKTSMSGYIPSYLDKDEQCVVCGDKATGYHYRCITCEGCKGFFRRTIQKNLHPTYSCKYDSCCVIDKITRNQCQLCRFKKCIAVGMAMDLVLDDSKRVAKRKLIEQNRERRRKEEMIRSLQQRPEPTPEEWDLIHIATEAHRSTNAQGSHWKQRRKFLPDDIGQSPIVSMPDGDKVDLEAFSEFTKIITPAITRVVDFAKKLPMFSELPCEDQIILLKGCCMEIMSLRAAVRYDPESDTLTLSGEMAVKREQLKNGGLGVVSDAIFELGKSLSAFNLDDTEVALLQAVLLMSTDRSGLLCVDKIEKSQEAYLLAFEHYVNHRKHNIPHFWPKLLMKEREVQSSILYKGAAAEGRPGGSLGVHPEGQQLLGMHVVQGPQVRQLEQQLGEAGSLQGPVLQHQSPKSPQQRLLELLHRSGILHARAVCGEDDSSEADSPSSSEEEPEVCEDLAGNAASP

| SMILES | outcome | AC50 |
| --- | --- | --- |
| N#Cc1cc(Br)c(O)c(Br)c1 | inactive |  |
| O=C(Nc1ccccc1)Nc1ccnc(Cl)c1 | inactive |  |
| CCCN(CCC)c1c([N+](=O)[O-])cc(S(N)(=O)=O)cc1[N+](=O)[O-] | inactive |  |
| COc1ccc(C(c2ccc(OC)cc2)C(Cl)(Cl)Cl)cc1 | inactive |  |
| COc1nc(C)nc(NC(=O)NS(=O)(=O)c2ccccc2CCC(F)(F)F)n1 | inactive |  |
| CC1=C(C(=O)Nc2ccccc2)SCCO1 | inactive |  |
| CCOc1cc(Oc2ccc(C(F)(F)F)cc2Cl)ccc1[N+](=O)[O-] | inactive |  |
| Cc1ccc(-c2c(Cl)nc(C#N)n2S(=O)(=O)N(C)C)cc1 | inactive |  |
| CCCCOC(=O)c1ccccc1C(=O)OCCCC |  | 39.6 µM (active) and 35.1 µM (active) and 2.44 µM (active) |
| Oc1ccccc1-c1ccccc1 | inactive |  |
| COc1nc(NC(C)C)nc(NC(C)C)n1 | inactive |  |
| CCCCC(CC)COC(=O)c1ccccc1C(=O)OCC(CC)CCCC (stereo not given) | inactive |  |
| COC(=O)N(OC)c1ccccc1COc1ccn(-c2ccc(Cl)cc2)n1 |  | 3.06 µM (active) |
| CCOC(=O)C(Cl)Cc1cc(-n2nc(C)n(C(F)F)c2=O)c(F)cc1Cl (stereo not given) | inactive |  |
| OC(c1ccc(Cl)cc1)(c1cncnc1)c1ccccc1Cl (stereo not given) | inactive |  |
| CCOP(=S)(OCC)SCn1c(=O)oc2cc(Cl)ccc21 | inactive |  |
| C#CCOS(=O)OC1CCCCC1Oc1ccc(C(C)(C)C)cc1 (stereo not given) | inactive |  |

| SMILES | outcome | AC50 |
| --- | --- | --- |
| CON(C)C(=O)Nc1ccc(Cl)c(Cl)c1 | inactive | 5.27 µM (active) |
| Cc1cc(Cl)ccc1OCC(=O)O | inactive |  |
| Fc1ccc(Oc2ccnc3cc(Cl)cc(Cl)c23)cc1 | inactive |  |
| O=C(O)c1nc(Cl)ccc1Cl | inactive |  |
| CO/C=C(/C(=O)OC)c1ccccc1Oc1cc(Oc2ccccc2C#N)ncn1 | inactive | 12.2 µM (active) |
| CCc1nn(C)c(C(=O)NCc2ccc(C(C)(C)C)cc2)c1Cl |  | 0.157 µM (active) |
| C=CCC1=C(C)C(OC(=O)C2C(C=C(C)C)C2(C)C)CC1=O (stereo not given) | inactive |  |
| C=CC1(C)OC(=O)N(c2cc(Cl)cc(Cl)c2)C1=O (stereo not given) | inactive |  |
| CC(C)C1(C)N=C(c2nc3ccccc3cc2C(=O)O)NC1=O (stereo not given) | inactive |  |
| CCCCNC(=O)OCC#CI | inactive |  |
| CCNc1nc(Cl)nc(NC(C)C)n1 | inactive |  |
| CC(C)Oc1cc(-n2nc(C(C)(C)C)oc2=O)c(Cl)cc1Cl | inactive |  |
| COc1cnc(OC)n2nc(NS(=O)(=O)c3c(OCC(F)F)cccc3C(F)(F)F)nc12 | inactive |  |
| CCCC1COC(Cn2cncn2)(c2ccc(Cl)cc2Cl)O1 (stereo not given) | inactive |  |
| N#Cc1nn(-c2c(Cl)cc(C(F)(F)F)cc2Cl)c(N)c1S(=O)C(F)(F)F (stereo not given) |  | 48.7 µM (active) |
| COC(=O)C=C(C)OP(=O)(OC)OC | inactive |  |
